Test results reported in PubChem BioAssay (NCI).
The panel holds about 83,000 compounds, 20% with a hit somewhere; the sample as a whole holds those more often.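 Negative percent growth values reflect cell death: -40 means 40% of the cells present at the start died, and -100 means all died.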 Activity calls are given as the source filed them. How the source made its calls: active means growth percent below 10; inactive means the rest.

Columns and labels:
Experiment in all cases: NCI-60 one-dose screen, 48 h (100 = growth as untreated, 0 = no growth, -100 = all killed)
Details in all cases: 10 µM unless noted
DU-145 prostate = system: DU-145 prostate
K-562 leukemia = system: K-562 leukemia
MALME-3M melanoma = system: MALME-3M melanoma
MDA-MB-231 breast = system: MDA-MB-231 breast
RXF 393 renal = system: RXF 393 renal
SF-268 CNS = system: SF-268 CNS
SF-295 CNS = system: SF-295 CNS
SF-539 CNS = system: SF-539 CNS
UACC-257 melanoma = system: UACC-257 melanoma
M14 melanoma = system: M14 melanoma
HCT-15 colon = system: HCT-15 colon
HT29 colon = system: HT29 colon
SNB-75 CNS = system: SNB-75 CNS
SNB-19 CNS = system: SNB-19 CNS
U251 CNS = system: U251 CNS
PC-3 prostate = system: PC-3 prostate
SK-MEL-5 melanoma = system: SK-MEL-5 melanoma
UACC-62 melanoma = system: UACC-62 melanoma
LOX IMVI melanoma = system: LOX IMVI melanoma
SK-MEL-28 melanoma = system: SK-MEL-28 melanoma

Measured: growth

O=C(CSc1nccc(Nc2ccc(S(=O)(=O)Nc3ccccn3)cc2)n1)c1ccc(Cl)cc1
inactive: DU-145 prostate 103% | K-562 leukemia 86.6% | MALME-3M melanoma 112% | MDA-MB-231 breast 85.8% | RXF 393 renal 106% | SF-268 CNS 95.1% | SF-295 CNS 98.2% | SF-539 CNS 95.3% | UACC-257 melanoma 91.3% | M14 melanoma 107% | HCT-15 colon 99.9% | HT29 colon 107% | SNB-75 CNS 101% | SNB-19 CNS 97.1% | U251 CNS 93.9% | PC-3 prostate 84.3% | SK-MEL-5 melanoma 70.8% | UACC-62 melanoma 82.4% | LOX IMVI melanoma 87.6% | SK-MEL-28 melanoma 118%

O=C1COCCN1c1ccc(NCc2cn(Cc3ccc(F)cc3)c3ccccc23)cc1
inactive: DU-145 prostate 81.6% | K-562 leukemia 27.7% | MALME-3M melanoma 61.5% | MDA-MB-231 breast 85.3% | SF-268 CNS 96.2% | SF-295 CNS 44.1% | SF-539 CNS 92.1% | UACC-257 melanoma 27.9% | M14 melanoma 72.7% | HCT-15 colon 61.9% | HT29 colon 34.8% | SNB-75 CNS 65.3% | SNB-19 CNS 92.2% | U251 CNS 55.9% | PC-3 prostate 93.3% | SK-MEL-5 melanoma 27.3% | LOX IMVI melanoma 83.9% | SK-MEL-28 melanoma 87.6%
active: RXF 393 renal -3.08% | UACC-62 melanoma -65.8%

CO[C@H]1CC[C@@]2(C)C(=CC[C@H]3[C@@H]4C[C@H](O)C[C@@]4(C)CC[C@@H]32)C1
inactive: DU-145 prostate 42.1% | K-562 leukemia 20.7% | MALME-3M melanoma 52.1% | MDA-MB-231 breast 56.2% | RXF 393 renal 58.5% | SF-268 CNS 49.2% | SF-295 CNS 40.8% | SF-539 CNS 38% | UACC-257 melanoma 65.2% | M14 melanoma 36.6% | HCT-15 colon 36.4% | HT29 colon 69% | SNB-75 CNS 32.8% | SNB-19 CNS 55.3% | U251 CNS 38.6% | PC-3 prostate 68.3% | SK-MEL-5 melanoma 30.9% | UACC-62 melanoma 42.6% | LOX IMVI melanoma 48.7% | SK-MEL-28 melanoma 68.5%

ClC1=C(Cl)C(Cl)=C(Cl)C1=Cc1ccccc1
active: DU-145 prostate -76.4% | K-562 leukemia 1.01% | MALME-3M melanoma -53.7% | MDA-MB-231 breast -21% | RXF 393 renal -91.4% | SF-268 CNS -44.9% | SF-295 CNS -30.1% | SF-539 CNS -43.6% | UACC-257 melanoma -66.7% | M14 melanoma -93.1% | HCT-15 colon -55.1% | HT29 colon -30.1% | SNB-75 CNS -77% | SNB-19 CNS -16.8% | U251 CNS -50.3% | PC-3 prostate -10.3% | SK-MEL-5 melanoma -95.8% | UACC-62 melanoma -77% | LOX IMVI melanoma -91.5% | SK-MEL-28 melanoma -87.5%

C=C(CC(=O)OC)C(C)=O
inactive: DU-145 prostate 107% | K-562 leukemia 106% | MALME-3M melanoma 128% | MDA-MB-231 breast 94.8% | RXF 393 renal 112% | SF-268 CNS 106% | SF-295 CNS 106% | SF-539 CNS 120% | UACC-257 melanoma 118% | M14 melanoma 119% | HCT-15 colon 117% | HT29 colon 119% | SNB-75 CNS 110% | SNB-19 CNS 103% | U251 CNS 116% | PC-3 prostate 109% | SK-MEL-5 melanoma 107% | UACC-62 melanoma 95.4% | LOX IMVI melanoma 110% | SK-MEL-28 melanoma 118%

COc1ncc(-c2ccc3nc(N)n(-c4ccccc4C(F)(F)F)c(=O)c3c2)cc1S(=O)(=O)Nc1ccc(F)cc1F
inactive: DU-145 prostate 32.3% | K-562 leukemia 61.5% | MALME-3M melanoma 76.2% | RXF 393 renal 10.6% | SF-268 CNS 46.1% | SF-295 CNS 33.4% | UACC-257 melanoma 82.5% | HCT-15 colon 29.4% | HT29 colon 10.8% | SNB-75 CNS 28.2% | SNB-19 CNS 76.1% | U251 CNS 28.2% | PC-3 prostate 39% | UACC-62 melanoma 68.8% | SK-MEL-28 melanoma 53.9%
active: MDA-MB-231 breast -11% | SF-539 CNS 6.32% | M14 melanoma 8.91% | SK-MEL-5 melanoma -48.9% | LOX IMVI melanoma -52.2%

COc1ccc(C(=O)CSc2nccc(Nc3ccc(C(=O)O)cc3)n2)cc1
inactive: DU-145 prostate 107% | K-562 leukemia 115% | MALME-3M melanoma 93% | MDA-MB-231 breast 102% | RXF 393 renal 99% | SF-268 CNS 96.6% | SF-295 CNS 104% | SF-539 CNS 99.9% | UACC-257 melanoma 96.6% | M14 melanoma 92.1% | HCT-15 colon 100% | HT29 colon 104% | SNB-75 CNS 102% | SNB-19 CNS 101% | U251 CNS 98% | PC-3 prostate 102% | SK-MEL-5 melanoma 93.6% | UACC-62 melanoma 89.7% | LOX IMVI melanoma 101% | SK-MEL-28 melanoma 100%
